Source: PubChem BioAssay (NCI)
Compounds without any hit were thinned out: in the full panel of roughly 83,000, 20% have a hit.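 Method: cells in 96-well plates; compound added at one concentration; 48 h incubation; percent growth measured; values under 10 scored active.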 Active and inactive are the calls of the source.

What was measured:
Test in all cases: NCI-60 one-dose screen, 48 h (100 = growth as untreated, 0 = no growth, -100 = all killed)
[1] = test system: DU-145 prostate; settings: 10 µM unless noted
[2] = test system: K-562 leukemia; settings: 10 µM unless noted
[3] = test system: MALME-3M melanoma; settings: 10 µM unless noted
[4] = test system: MDA-MB-231 breast; settings: 10 µM unless noted
[5] = test system: RXF 393 renal; settings: 10 µM unless noted
[6] = test system: SF-268 CNS; settings: 10 µM unless noted
[7] = test system: SF-295 CNS; settings: 10 µM unless noted
[8] = test system: SF-539 CNS; settings: 10 µM unless noted
[9] = test system: M14 melanoma; settings: 10 µM unless noted
[10] = test system: HCT-15 colon; settings: 10 µM unless noted
[11] = test system: HT29 colon; settings: 10 µM unless noted
[12] = test system: SNB-19 CNS; settings: 10 µM unless noted
[13] = test system: PC-3 prostate; settings: 10 µM unless noted
[14] = test system: SK-MEL-5 melanoma; settings: 10 µM unless noted
[15] = test system: UACC-62 melanoma; settings: 10 µM unless noted
[16] = test system: LOX IMVI melanoma; settings: 10 µM unless noted
[17] = test system: SK-MEL-28 melanoma; settings: 10 µM unless noted
[18] = test system: UACC-257 melanoma; settings: 10 µM
[19] = test system: SNB-75 CNS; settings: 10 µM unless noted
[20] = test system: U251 CNS; settings: 10 µM unless noted

Measured: growth

Cc1ccc(-c2csc3nc(C)c(CCCl)c(=O)n23)cc1
inactive: [1] 104% | [2] 95% | [3] 107% | [4] 79.9% | [5] 106% | [6] 91.4% | [7] 104% | [8] 108% | [9] 103% | [10] 98.5% | [11] 105% | [12] 100% | [13] 83.5% | [14] 89.7% | [15] 88.2% | [16] 89.1% | [17] 113%

COc1cccc(NC(=O)Cn2cc3c(=O)oc4ccccc4c3n2)c1
inactive: [1] 103% | [2] 103% | [3] 103% | [4] 96.6% | [6] 103% | [7] 97.2% | [8] 102% | [18] 101% | [9] 101% | [10] 109% | [11] 105% | [19] 64.7% | [12] 102% | [20] 125% | [13] 97.4% | [14] 100% | [15] 100% | [16] 113% | [17] 94%

O=C(Nc1cc(C(F)(F)F)cc(C(F)(F)F)c1)Nc1ccc(OCc2nnc(-c3ccc(Cl)cc3)o2)c(F)c1
active: [3] -3.82% | [4] -17% | [7] 8.71% | [18] 2.65% | [20] 1.55% | [13] 3.89% | [14] -29.6% | [16] 3.82%
inactive: [1] 23.8% | [2] 16.1% | [6] 25.6% | [8] 10.5% | [9] 18.6% | [10] 13.6% | [11] 10.8% | [19] 14.8% | [12] 23% | [15] 27.7% | [17] 28.8%

C=C1C(=O)O[C@H]2[C@H]1CC/C(Cn1cc(-c3ccccc3C(F)(F)F)nn1)=C\CC[C@@]1(C)O[C@@H]21
inactive: [7] 58.8% | [12] 53.3% | [14] 14.5%
active: [1] -95.4% | [2] -13% | [3] -59.3% | [4] -33.4% | [5] -72.3% | [6] -4.71% | [8] -74.9% | [9] -79.1% | [10] -70.7% | [11] -85.3% | [15] -61.8% | [17] -58.9%

NC(=O)c1ccc2c(c1)OCO2
inactive: [1] 108% | [2] 115% | [3] 98.3% | [4] 100% | [5] 94.5% | [6] 97.2% | [7] 96.5% | [8] 104% | [9] 101% | [10] 102% | [11] 103% | [12] 109% | [20] 107% | [13] 98.9% | [14] 99.2% | [15] 103% | [16] 95.4% | [17] 108%

COc1cc(CCn2nnc3c(Nc4ccc(N5CCOCC5)cc4)ncnc32)cc(OC)c1
inactive: [1] 99.3% | [2] 44.4% | [3] 100% | [4] 91.9% | [6] 99.7% | [7] 100% | [8] 87.5% | [18] 102% | [9] 85.5% | [10] 93.6% | [11] 99.3% | [19] 94.2% | [12] 93.3% | [20] 95.6% | [13] 72.1% | [14] 93.6% | [15] 91.5% | [16] 97.5% | [17] 97%

COc1ccc(-c2nnc(COc3ccc(NC(=O)Nc4ccc(Cl)c(C(F)(F)F)c4)cc3F)o2)cc1
inactive: [1] 13.2% | [2] 16.9% | [6] 20.5% | [18] 30.3% | [19] 15.6% | [12] 21.7% | [14] 12.3% | [15] 19.2%
active: [3] -1.11% | [4] -8.46% | [7] -3.88% | [8] 0.516% | [9] 9.03% | [10] 8.08% | [11] 9.28% | [20] -26.6% | [13] -8.78% | [16] 1.05% | [17] 1.13%

O=c1[nH]c(-c2cn(-c3ccc(Cl)cc3)nn2)nc2ccccc12
active: [19] -9.19%
inactive: [1] 94.6% | [2] 96.6% | [3] 59% | [4] 74.9% | [6] 77.9% | [7] 83.6% | [8] 48.2% | [18] 77.9% | [9] 91.4% | [10] 101% | [11] 72.3% | [12] 72.8% | [20] 74.5% | [13] 74.8% | [14] 79% | [15] 60.9% | [16] 90.8% | [17] 58.1%

COc1ccc(/C=C/C(=O)OCC(=O)NNC(=O)c2ccccc2)cc1OC
inactive: [1] 101% | [2] 90.2% | [3] 105% | [4] 94.8% | [5] 97.1% | [6] 108% | [7] 89.6% | [8] 91% | [9] 107% | [10] 108% | [11] 105% | [19] 78.2% | [12] 111% | [13] 97.3% | [14] 97.8% | [15] 98.4% | [16] 87.1% | [17] 125%

C=C1C(=O)O[C@H]2[C@H]1CC/C(Cn1cc(-c3ccc(N)cc3)nn1)=C\CC[C@@]1(C)O[C@@H]21
active: [1] 4.28% | [2] 6.36% | [3] -23.1% | [4] 4.85% | [5] -67.1% | [8] -18.7% | [9] -18.2% | [10] -46.9% | [11] -59.4% | [15] -37.4% | [16] -63.6% | [17] -17%
inactive: [6] 16.6% | [7] 67.6% | [19] 25.6% | [12] 61.3% | [13] 24.1% | [14] 35.3%

CC(Br)C(OC(=O)c1ccccc1Cl)c1cc2c(cc1Br)OCO2 (stereo not drawn)
inactive: [1] 92.7% | [2] 94.6% | [3] 92.9% | [4] 94.3% | [5] 77.8% | [6] 86.1% | [7] 101% | [8] 100% | [9] 86.6% | [10] 86.9% | [11] 85.5% | [12] 93.7% | [20] 95.9% | [13] 82.8% | [14] 87% | [15] 72.5% | [16] 92.1% | [17] 94.5%

O=Nc1c(-c2c(O)[nH]c3ccc([N+](=O)[O-])cc23)[nH]c2ccc(O)cc12
active: [1] 6.72% | [6] 6.5% | [8] -34.1% | [18] 9.29% | [19] -28.1% | [20] 0.602% | [13] 2.12% | [14] -40.9% | [15] -34.4% | [16] -32.4% | [17] -11%
inactive: [2] 20.9% | [3] 11.7% | [4] 25.4% | [7] 20.9% | [9] 11.4% | [10] 10.3% | [11] 69.2% | [12] 17.5%

CCCCn1c(=O)c(C2CNC(=O)c3ccccc3N2)cc2ccccc21 (stereo not drawn)
inactive: [1] 108% | [2] 99.3% | [3] 107% | [4] 77.5% | [5] 111% | [6] 98.9% | [7] 96.8% | [8] 89.9% | [9] 107% | [10] 101% | [11] 103% | [12] 91% | [20] 98% | [13] 106% | [14] 102% | [15] 88.4% | [16] 97.3% | [17] 102%

N#CC1=C(N)n2nc(-c3ccncc3)nc2NC1c1cccc2ccccc12 (stereo not drawn)
inactive: [1] 93.3% | [2] 80.9% | [3] 82% | [4] 77.6% | [5] 87.4% | [6] 94.5% | [7] 90.5% | [8] 88.2% | [9] 90.1% | [10] 90.4% | [11] 97.8% | [19] 67.6% | [12] 92.8% | [13] 76% | [14] 88.6% | [15] 72.4% | [16] 79% | [17] 106%

ClC1=C(Cl)C(Cl)=C(Cl)C1=Cc1ccc(Cl)cc1Cl
inactive: [11] 10.1%
active: [1] -5.47% | [2] 0.397% | [3] -30.8% | [4] -10.8% | [5] -94.8% | [6] -43.4% | [7] -16.6% | [8] -30% | [9] -30.1% | [10] -56.5% | [19] -45.6% | [12] -6.26% | [13] -16.5% | [14] -88.1% | [15] -29% | [16] -95% | [17] -28.5%

Cc1cc(C(=O)O)c(N)c(C)n1
inactive: [1] 110% | [2] 104% | [3] 109% | [4] 106% | [5] 121% | [6] 104% | [7] 111% | [8] 102% | [9] 102% | [10] 100% | [11] 112% | [19] 89.4% | [12] 110% | [13] 96.4% | [14] 115% | [15] 96.6% | [16] 94.7% | [17] 117%

CC1CCc2c(sc(NC(=O)CSc3nnc4ccccn34)c2C(N)=O)C1 (stereo not drawn)
inactive: [1] 144% | [2] 117% | [3] 181% | [4] 102% | [6] 109% | [7] 93.6% | [8] 137% | [9] 117% | [10] 106% | [11] 117% | [19] 104% | [12] 115% | [13] 106% | [14] 99.3% | [15] 101% | [16] 90.5% | [17] 137%
active: [5] 1.36%
